# Assay results as given in PubChem BioAssay (NCATS).
# Records with an inconclusive call do not appear. Active and inactive are the calls of the source. Calls come from the whole dose curve; as a rule, active = well fitted curve in the direction sought with a large enough effect; inconclusive = small, poorly fitted or top-dose-only effect, or another doubt; inactive = no such curve, though single readings can be large or run the other way.
# Molecular target: Glucagon-like peptide 1 receptor (Homo sapiens) (UniProt P43220)
# Sequence (P43220 whole entry, looked up): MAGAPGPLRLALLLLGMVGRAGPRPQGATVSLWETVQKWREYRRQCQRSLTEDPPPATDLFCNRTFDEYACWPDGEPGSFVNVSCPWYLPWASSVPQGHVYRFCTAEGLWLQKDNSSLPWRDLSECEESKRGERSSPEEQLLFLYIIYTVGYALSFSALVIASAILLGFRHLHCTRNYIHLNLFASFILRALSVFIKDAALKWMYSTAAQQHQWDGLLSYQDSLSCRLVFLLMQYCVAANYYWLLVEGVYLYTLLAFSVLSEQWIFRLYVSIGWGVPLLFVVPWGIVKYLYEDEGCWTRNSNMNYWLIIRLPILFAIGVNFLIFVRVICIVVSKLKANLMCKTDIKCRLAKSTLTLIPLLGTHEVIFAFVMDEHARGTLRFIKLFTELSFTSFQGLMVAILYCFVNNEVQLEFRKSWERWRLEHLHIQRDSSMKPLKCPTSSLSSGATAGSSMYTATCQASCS
# Assay: qHTS of GLP-1 Receptor Agonists: LOPAC Validation (AID 624148);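 note: luminescence from a luciferase reporter switched on by cAMP; higher luminescence signal means agonism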
# Conditions: GLP-1R agonist cell assay; series mostly up to 46.1 µM
# Excerpt: The overall goal of this project was to develop a novel assay for discovering small molecule ligands for class B1 G protein-coupled receptors (GPCRs). Very few agonists (or inverse agonists) with generally weak activity for this entire group of physiologically important receptors are known to date. To establish proof-of-principle that this critical bottleneck can be overcome with a suitable screening approach, our studies focused on the class B1 receptor for glucagon-like peptide-1 (GLP-1R), a potential therapeutic target for diabetes and neurodegenerative disease.
# The assay was developed in a "mix and measure" format using a cell-based functional readout. Toward this goal, stably transfected HEK293 cell clones were established that co-express (i) a cAMP-responsive luciferase reporter gene, and (ii) GLP-1Rs that upon ligand interaction either stimulate (agonists) or inhibit (inverse agonists) luciferase activity. In different cell lines to be used for screening, expressed GLP-1Rs are specifically optimized for high sensitivity detection of either weak agonists (hypersensitive receptor) or inverse agonists (constitutively active receptor mutant). In addition, control cell lines were developed that express either the cAMP-responsive reporter gene without recombinant GLP-1Rs (enabling initial exclusion of GLP-1R independent effects of candidate probes), or the reporter gene together with wild type GLP-1Rs (for confirmation of probe activity at this receptor), or the reporter gene in combination with the constitutively active orphan receptor GPR119 (enabling initial exclusion of GLP-1R independent inhibitory effects of candidate inverse agonists).
# To that end, this assay was optimized for 1536-well format and screened against the MLSMR.
# NIH Molecular Libraries Probe Production Network [MLPCN]
# NIH Chemical Genomics Center [NCGC]
# PI Name: Martin Beinborn, Tufts Medical Center
# In a white solid 1536-well plate, 6 uL of cells are dispensed in DMEM without phenol red, 10% Nu serum, and 1% pen-strep medium. The plates are then incubated for 12 hours at 37 deg C at 5% CO2 before 23 nL of compounds are added. After a 4-6 hr incubation at37 deg C and 5% CO2, 3 uL of detection reagent are added and after a 12 min incubation at RT, a luminescent read is obtained on the ViewLux.
row,Structure (SMILES),outcome
1,CC1=NS(=O)(=O)c2cc(Cl)ccc2N1,inactive
2,CCO/C([O-])=N/c1c[n+](N2CCOCC2)no1,inactive
3,CN(C)CC/C=C1\c2ccccc2COc2ccccc21,inactive
4,CNCCCN1c2ccccc2CCc2ccccc21,inactive
5,C[C@]12CCC(=O)C=C1CC[C@@H]1[C@@H]2CC[C@@]2(C)[C@H]1CC[C@]2(O)C(=O)CO,inactive
6,NC(Cc1ccc(Cl)cc1)C(=O)O (stereo not given),inactive
7,CN1C[C@H](C(=O)N[C@]2(C)O[C@@]3(O)[C@@H]4CCCN4C(=O)[C@H](Cc4ccccc4)N3C2=O)C[C@@H]2c3cccc4[nH]cc(c34)C[C@H]21,inactive
8,CC(C)NNC(=O)c1ccncc1,inactive
9,CN=C(NC#N)NCCSCc1nc[nH]c1C,inactive
10,O=c1[nH]c(=O)n([C@H]2C[C@H](O)[C@@H](CO)O2)cc1Br,inactive
11,Cc1scc2c1N(C(=O)CN1CCN(C)CC1)c1ccccc1NC2=O,inactive
12,COCCCC/C(=N\OCCN)c1ccc(C(F)(F)F)cc1,inactive
13,COc1cc(Cc2cnc(N)nc2N)cc(OC)c1OC,inactive
14,COC(=O)C1=C(C)NC(C)=C(C(=O)OCCN(C)Cc2ccccc2)C1c1cccc([N+](=O)[O-])c1 (stereo not given),inactive
15,CCN(Cc1ccncc1)C(=O)C(CO)c1ccccc1 (stereo not given),inactive
16,CCCN(CCC)C(=O)C(CCC(=O)O)NC(=O)c1ccccc1 (stereo not given),inactive
17,CC1=C(C)C(=O)C(CCCCC#CCCCC#CCO)=C(C)C1=O,inactive
18,C[N+](C)(C)CCCCCCCCCC[N+](C)(C)C,inactive
19,CN1CCN(C2=Nc3ccccc3Oc3ccc(Cl)cc32)CC1,inactive
20,CCN(CC)CCNC(=O)c1cc(S(C)(=O)=O)ccc1OC,inactive

row,Structure (SMILES),outcome
1,CC(=O)[C@]1(O)Cc2c(O)c3c(c(O)c2[C@@H](O[C@H]2C[C@H](N)[C@H](O)[C@H](C)O2)C1)C(=O)c1ccccc1C3=O,inactive
2,CCCCCCCC/C=C\CCCCCCCC(=O)NCc1ccc(O)c(OC)c1,inactive
3,NC(=O)c1ncn([C@@H]2O[C@H](CO)[C@@H](O)[C@H]2O)c1O,inactive
4,CN(C)C(=O)Oc1ccc[n+](C)c1,inactive
5,NC(N)=NC(=O)Cc1c(Cl)cccc1Cl,inactive
6,COc1ccc(CCN(C)CCCC(C#N)(c2cc(OC)c(OC)c(OC)c2)C(C)C)cc1OC (stereo not given),inactive
7,CN(C)CCCN1c2ccccc2Sc2ccccc21,inactive
8,CCCC(C(=O)OCCN(CC)CC)(c1ccccc1)c1ccccc1,inactive
9,CCOC(=O)C1=C(C)NC(C)=C(C(=O)OC)C1c1cccc([N+](=O)[O-])c1 (stereo not given),inactive
10,CN(C)CCCN1c2ccccc2Sc2ccc(C(F)(F)F)cc21,inactive
11,O=C(O)CN(CCN(CC(=O)O)CC(=O)O)CCN(CC(=O)O)CC(=O)O,inactive
12,CCN1CCC[C@H]1CNC(=O)c1c(O)c(Cl)cc(Cl)c1OC,inactive
13,CCn1nc(C(=O)O)c(=O)c2cc3c(cc21)OCO3,inactive
14,CN(C)CC[C@@H](c1ccc(Br)cc1)c1ccccn1,inactive
15,C[C@]12CC[C@@H]3c4ccc(O)cc4C[C@@H](CCCCCCCCCS(=O)CCCC(F)(F)C(F)(F)F)[C@H]3[C@@H]1CC[C@@H]2O (stereo not given in full),inactive
16,CCN(CC)CCNC(=O)c1ccc(NC(C)=O)cc1,inactive
17,CC(C)COCC(CN(Cc1ccccc1)c1ccccc1)N1CCCC1 (stereo not given),inactive
18,CN(C)[C@@H]1C(=O)C(C(N)=O)=C(O)[C@@]2(O)C(=O)C3=C(O)c4c(O)ccc(Cl)c4[C@@H](O)[C@H]3C[C@@H]12,inactive
19,CC(=O)Nc1nnc(S(N)(=O)=O)s1,inactive
20,COC(=O)[C@@H](N)Cc1ccc(O)c(O)c1,inactive
